# Measurements as given in PubChem BioAssay AID720706 (Broad Institute, 2013).
# Out of some 350,000 compounds screened, about 5,500 (1.6%) were called active.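 How the source made its calls: active means significant combined selectivity score with lowered wild-type GFP, culture density cut under 30%, mutant RFP and density less affected; inactive means any of these conditions unmet.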 Only a selection was taken, and actives are over-represented in it overall.
# Test: reduced GFP signal of wild-type E. coli, primary screen, bacterial rRNA inhibitor project, GFP/RFP fluorescence, OD600, single point (AID 720706)
# Conditions: E. coli WT GFP vs humanized-ribosome RFP mutants, 24 h; GFP signal change (wild-type ribosome): stronger effect = lower value, DMSO median 0, no signal -100; OD600 change: measured here: OD600 growth, DMSO median 0, no signal -100; RFP signal change: measured here: RFP humanized mutant strains, DMSO median 0, no signal -100, concentration not given here
Compound,GFP signal change (wild-type ribosome),OD600 change,RFP signal change
Clc1ccc(Nc2ccc3ccccc3n2)cc1,-54.6% (active),-30%,-18%
CNC[C@@H]1Oc2c(NC(=O)Nc3ccc(F)cc3)cccc2C(=O)N([C@@H](C)CO)C[C@@H]1C,0.51% (inactive),5.77%,-0.32%
O=C(N/N=C/c1ccc(OCc2ccccc2)cc1)c1ccc(O)cc1,-18.6% (active),6.25%,7.26%
C[C@@H]1COCc2cnnn2CC[C@H](Cc2ccccc2)C(=O)N1,1.97% (inactive),6.09%,0.175%
C[C@@H]1CN(C)C(=O)c2cc([N+](=O)[O-])ccc2O[C@@H]1CN(C)C(=O)OC(C)(C)C,-2.71% (inactive),7.21%,-0.0835%
O=C(C[C@@H]1CC[C@@H](NC(=O)Nc2ccc(F)cc2)[C@H](CO)O1)NCCN1CCCC1,0.52% (inactive),4.7%,-1.57%
COc1ccc(NC(=O)c2cc3nc(-c4ccccc4)cc(C)n3n2)cc1OC,-22% (inactive),-22.4%,-6.99%
COc1ccccc1C#Cc1ccc2c(c1)O[C@@H](CN(C)Cc1cncnc1)[C@H](C)CN([C@@H](C)CO)S2(=O)=O,-12.1% (inactive),-13.6%,10%
CCN1CCN(c2nc(Nc3cccc(F)c3)nc(N)c2[N+](=O)[O-])CC1,1.28% (inactive),-14.8%,-3.28%
O=C(CSc1nnnn1-c1ccc(O)cc1)c1ccc(F)cc1,-23.8% (inactive),-18.1%,-2.43%
Nc1ccccc1Sc1cc(Cl)nnc1Cl,2.47% (inactive),3.13%,-2.25%
COc1ccc(NC(=O)Nc2ccc3c(c2)C(=O)N([C@H](C)CO)C[C@H](C)[C@@H](CN(C)Cc2ccc(C(=O)O)cc2)OCCCC[C@H](C)O3)cc1,-0.806% (inactive),-1.43%,-1.16%
Cc1ccc(C(=O)C[n+]2cc(-c3ccccc3)n3c2CCCCC3)cc1,-44.5% (inactive),-43.4%,50.7%
S=C(NCCc1ccccc1)NCC1CCCO1 (centres undefined),8.89% (inactive),4.83%,-3.48%
Cc1cccc(CNS(=O)(=O)c2ccc(-c3cnc(C4CC4)o3)cc2)c1,-28.7% (active),-23%,-6.22%
CCCNC(=O)C[C@@H]1C[C@H]2c3cc(NC(=O)Nc4ccccc4F)ccc3O[C@H]2[C@H](CO)O1,-3.87% (inactive),-12.4%,1.51%
C/C=C/c1ccc([C@H]2[C@@H](CO)N(C(=O)Cc3ccncc3)[C@@H]2CNC(C)=O)cc1,1.54% (inactive),6.92%,-0.347%

Compound,GFP signal change (wild-type ribosome),OD600 change,RFP signal change
O=C(NCCNc1ccccc1[N+](=O)[O-])c1ccccc1F,-8.66% (inactive),7.69%,-6.27%
CC(=O)O[C@]1(C(C)=O)CC[C@H]2[C@@H]3C=C(C)C4=CC(=O)CC[C@]4(C)[C@H]3CC[C@@]21C,-55.8% (inactive),-76.8%,-10.6%
COc1ccc(NC(=O)CN(C)S(=O)(=O)c2ccccc2)cc1OC,-21.4% (active),-15.8%,5.68%
Cc1noc(C)c1S(=O)(=O)Nc1ccc2c(c1)C(=O)N([C@@H](C)CO)C[C@@H](C)[C@H](CN(C)C(=O)NC(C)C)OCCCC[C@@H](C)O2,4.36% (inactive),7.55%,-2.26%
CC[C@@H]1CC=CC[C@H](C)Oc2ccccc2C(=O)N(C)[C@H](Cc2ccccc2)C(=O)N1 (mixture of isomers),-6.42% (inactive),-18.3%,-6.01%
Cc1coc2cc3oc(=O)c(CCC(=O)O)c(C)c3cc12,-8.99% (inactive),-10.5%,3.81%
Cc1cccc(NS(=O)(=O)c2ccc(C)c(C(=O)NCC(c3ccccc3)N(C)C)c2)c1 (centres undefined),4.21% (inactive),4.97%,2.06%
COc1ccc2c3c([nH]c2c1)[C@H](CO)N(C(=O)CN1CCOCC1)CC31CN(C(C)=O)C1,3.07% (inactive),2.55%,0.589%
Brc1ccc2c(c1)[C@H]1OCC[C@H]1[C@@H](c1cccs1)N2,-43.8% (active),-30.6%,-11.9%
CC(=O)N1N=C(c2ccccc2)OC1c1cccnc1 (centres undefined),9.41% (inactive),-5.18%,-3.3%
C/C=C/c1ccc2c(c1)[C@H]1[C@H](CCN1S(=O)(=O)c1cn(C)cn1)[C@H](CO)N2,13.7% (inactive),27.2%,4.63%
COc1ccccc1C#Cc1ccc2c(c1)O[C@H](CN(C)Cc1cccnc1)[C@@H](C)CN([C@H](C)CO)S2(=O)=O,-5.86% (inactive),-7.99%,4.04%
COCC(=O)N1CC(=O)N2[C@H](CO)[C@@H](c3ccc(C#CC4CCCCC4)cc3)[C@@H]2C1,-1.52% (inactive),-39.4%,13.9%
COc1ccc(CCNC(=O)c2cc3sccc3n2C)cc1OC,-23.3% (active),-13%,-7.3%
O=S(=O)(NCCc1ccc(F)cc1)c1cccc2cccnc12,-26.1% (inactive),-23%,-1.09%
Cc1ccccc1S(=O)(=O)NC(=O)C1(C)CCN1C(=O)C1(c2ccccc2)CCCC1 (centres undefined),-6.4% (inactive),0.03%,-0.676%
